Assay outcomes deposited in PubChem by National Center for Advancing Translational Sciences (NCATS).
Luciferase inh = Firefly luciferase inhibition profiling of diverse chemical library using quantitative high-throughput screening; Luciferin 4-monooxygenase (Photinus pyralis), P08659; purified P. pyralis luciferase, luminescence, biochemical; Potency, µM (top dose mostly 115 µM), actives largely listed as inhibitors; 76,000 tested, 2.5% active; AID 1347043, 2019; also: nearly all actives have a fitted effect of over 65% in size
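Biochemical qHTS: compound (6-point titration) added to 10uM D-luciferin plus 10uM ATP in Tris acetate pH 7.5 buffer with Mg, Tween-20 and BSA, then purified enzyme at 10nM; light output imaged.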
3T3 cytotox = Cytotoxic Profiling in NIH 3T3 Cell Line of Diverse Libraries Using Quantitative High-Throughput Screening; NIH 3T3 viability, CellTiter-Glo ATP luminescence, 48-72 h; Potency, µM (series often up to 96.7 µM), usual class: inhibitors; 94,000 tested, 4.3% active; also: nearly all actives have a fitted effect of over 55% in size
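ATP-dependent luminescence (CellTiter-Glo) served as the viability signal for NIH 3T3 cells treated with compound for 48 or 72 hr at 37 °C.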
HEK293 tox = Cytotoxic Profiling in HEK 293 Cell Line of Diverse Libraries Using Quantitative High-Throughput Screening; HEK 293 viability, ATP luminescence (CellTiter-Glo), 48-72 h; Potency, µM (series often up to 115 µM), usual class: inhibitors; 94,000 tested, 6.6% active; AID 1345083, 2018; also: nearly all actives have a fitted effect of over 60% in size
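Read-out: CellTiter-Glo ATP luminescence. Cells: HEK 293, 250 cells/well. Exposure: 48 or 72 hr, 37 degree Celsius.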
GPT2 inhibitor = Primary qHTS assay for inhibitors of Glutamate pyruvate transaminase 2 (GPT2); Recombinant GPT2, coupled pyruvate oxidase/HRP Amplex Red fluorescence; Potency, µM (titrated, usually from 57.7 µM), usual class: inhibitors; 100,000 tested, 0.25% active; AID 1671188, 2021; also: nearly all actives have a fitted effect of over 60% in size
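GPT2 10ng/uL, a-KG 250uM, L-Ala 2mM, HEPES pH7.5 + 0.0001% Tween; 30 min RT. Then Amplex mix (PO/HRP/ThPP), 30 min RT dark, fluorescence. AOA 50uM used as positive control.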
hNpr1 antagonist = Natriuretic polypeptide receptor (hNpr1) antagonism - Primary qHTS. Atrial natriuretic peptide receptor 1 (Homo sapiens), P16066. HEK293 hNpr1 GloSensor cGMP, ANP-stimulated luminescence. AID 1347048, 2019. Potency, µM (highest dose often 46.3 µM), actives largely listed as inhibitors. 76,000 tested, 1.6% active; calls by dose curve; also: nearly all actives have a fitted effect of over 60% in size
Target sequence (P16066 whole entry, looked up): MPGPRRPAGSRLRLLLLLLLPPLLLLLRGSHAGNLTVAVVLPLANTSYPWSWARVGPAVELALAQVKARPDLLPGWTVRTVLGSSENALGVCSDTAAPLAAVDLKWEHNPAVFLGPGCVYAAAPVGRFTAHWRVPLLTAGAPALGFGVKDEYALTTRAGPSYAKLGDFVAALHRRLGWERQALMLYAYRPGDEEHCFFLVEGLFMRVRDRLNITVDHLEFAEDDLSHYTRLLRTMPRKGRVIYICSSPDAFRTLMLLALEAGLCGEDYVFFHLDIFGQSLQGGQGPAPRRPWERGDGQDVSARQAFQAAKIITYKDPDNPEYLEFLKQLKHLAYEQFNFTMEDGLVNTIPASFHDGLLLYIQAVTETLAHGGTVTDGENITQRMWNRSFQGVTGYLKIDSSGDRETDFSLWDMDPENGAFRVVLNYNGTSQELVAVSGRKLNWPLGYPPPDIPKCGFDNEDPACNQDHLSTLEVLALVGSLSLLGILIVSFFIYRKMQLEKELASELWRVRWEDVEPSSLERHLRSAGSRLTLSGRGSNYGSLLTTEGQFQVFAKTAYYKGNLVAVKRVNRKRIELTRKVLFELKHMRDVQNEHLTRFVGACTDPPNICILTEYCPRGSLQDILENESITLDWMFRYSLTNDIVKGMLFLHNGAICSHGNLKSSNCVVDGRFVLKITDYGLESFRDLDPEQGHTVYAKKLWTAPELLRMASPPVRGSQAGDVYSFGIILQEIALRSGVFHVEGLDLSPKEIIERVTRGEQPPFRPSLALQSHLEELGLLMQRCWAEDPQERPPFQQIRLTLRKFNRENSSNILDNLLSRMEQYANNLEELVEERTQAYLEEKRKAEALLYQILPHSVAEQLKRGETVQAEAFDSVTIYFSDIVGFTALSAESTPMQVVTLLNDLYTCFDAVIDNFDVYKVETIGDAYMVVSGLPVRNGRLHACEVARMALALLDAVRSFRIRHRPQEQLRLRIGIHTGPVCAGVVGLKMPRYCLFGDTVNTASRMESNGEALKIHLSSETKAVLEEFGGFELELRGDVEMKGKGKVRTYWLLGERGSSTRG
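HEK293 cells stably expressing human Npr1 and cGMP GloSensor pGS-40F, loaded 2 h with 2% GloSensor reagent, given compound 30 min at room temperature. Luminescence read before and 20 min after 0.1 nM hNppA.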
Npr1 antag conf = Natriuretic polypeptide receptor (hNpr1) antagonism - Confirmation; 1,400 tested, 76% active; shares compounds with hNpr1 antagonist; HEK293 hNpr1 cGMP GloSensor luminescence, ANP-stimulated; Potency, µM (highest dose often 57.6 µM), most hits filed as inhibitors; calls by dose curve; also: nearly all actives have a fitted effect of over 70% in size
NPR2 antag = Natriuretic polypeptide receptor (hNpr2) antagonism - Subtype selectivity assay; Potency, µM (top dose mostly 57.6 µM), hits mostly inhibitors; shares compounds with hNpr1 antagonist; HEK293 hNpr2 GloSensor cGMP luminescence, CNP-stimulated; AID 1347046, 2019; 1,400 tested, 67% active; calls by dose curve; also: nearly all actives have a fitted effect of over 70% in size
FLuc inh counter = Natriuretic polypeptide receptor (hNpr1) antagonism - Confirmation firefly luciferase (FLuc) inhibition counterscreen | shares compounds with hNpr1 antagonist | purified FLuc enzyme, luminescence, Km substrate | Potency, µM (series often up to 57.6 µM), actives largely listed as inhibitors | 1,400 tested, 0.7% active
GloSensor ctrl = Natriuretic polypeptide receptor (hNpr1) antagonism - Counterscreen GloSensor control cell line; shares compounds with hNpr1 antagonist; HEK293 GloSensor cGMP, SNP-stimulated, luminescence; Potency, µM (highest dose often 57.6 µM), most hits filed as inhibitors; 1,400 tested, 69% active; AID 1347051, 2019; calls by dose curve; also: nearly all actives have a fitted effect of over 70% in size
Of the large screens only hits and unclear results are named; the others gave an inactive call (follow-up assays come after a bar, where shown). Shown are actives, neighbours in structure and some others; about 10% of the full set was active somewhere. Unless noted, calls follow the shape of the dose curve; as a rule, active = well fitted curve in the direction sought with a large enough effect; inconclusive = small, poorly fitted or top-dose-only effect, or another doubt; inactive = no such curve, though single readings can be large; an effect the other way counts as inactive or inconclusive.

O=C1COc2ccc(NCCOc3ccccc3)nc2CN1Cc1ccccc1F	3T3 cytotox inconclusive, HEK293 tox inconclusive, hNpr1 antagonist 22µM | Npr1 antag conf 31µM | NPR2 antag 35µM | FLuc inh counter inactive | GloSensor ctrl 31µM
c1ccc(Nc2ncc(-c3ccccc3)c3c2OCC3)cc1	Luciferase inh inconclusive, 3T3 cytotox inconclusive, HEK293 tox inconclusive
COc1ccc(CN2C=C(C(=O)OCc3nc(-c4cccc(OC)c4)no3)C(C)=NS2(=O)=O)cc1	3T3 cytotox inconclusive, hNpr1 antagonist inconclusive | Npr1 antag conf inconclusive | NPR2 antag inactive | FLuc inh counter inactive | GloSensor ctrl inconclusive
COc1ccc(C(=O)N2[C@@H]3CC[C@H]2CC(NC(=O)c2ccc(F)cc2)C3)c(OC)c1 (some centres undefined)	none
COc1cc(=O)n2c(c1C(=O)NC1CCCCCCC1)CCCC2	none
COc1ccc2nc(C[C@@H]3C[C@@H](C(C)C)[C@H](CNCc4ccccc4OC)C=C3C)[nH]c2c1	3T3 cytotox 28µM, HEK293 tox 20µM | Npr1 antag conf inconclusive | NPR2 antag inconclusive | FLuc inh counter inactive | GloSensor ctrl inactive
Cc1ccc(C(=O)N2CCC(Cc3nc(-c4ccccc4)no3)CC2)s1	3T3 cytotox inconclusive, HEK293 tox 32µM, hNpr1 antagonist 6.3µM | Npr1 antag conf 7.7µM | NPR2 antag 9.7µM | FLuc inh counter inactive | GloSensor ctrl 8.6µM
Cc1ccccc1CNC(=O)c1ccc(CN2C(=O)NC3(CCOCC3)C2=O)cc1	none
CC(=O)Nc1ccc(S(=O)(=O)N[C@H]2CO[C@H]3[C@@H]2OC[C@@H]3Nc2nccc(-c3ccco3)n2)cc1	3T3 cytotox inconclusive, HEK293 tox 25µM, hNpr1 antagonist 13µM | Npr1 antag conf 24µM | NPR2 antag 24µM | FLuc inh counter inactive | GloSensor ctrl 27µM
CC(=O)N1C[C@@H](F)[C@@H](OCc2nc3ccc(C(F)(F)F)cc3[nH]2)C1	none
Cc1cc(=O)n(CC(=O)Nc2cccc(F)c2)c(N2CCc3ccccc3C2)n1	3T3 cytotox inconclusive, HEK293 tox inconclusive
O=C(COc1ccc(NC(=O)C2CC2)cn1)NC1CCN(Cc2ccccc2)CC1	none
CCn1c2c(c(=O)n1-c1ccccc1)CCN(C(=O)c1ccc(Oc3ccccc3)cc1)C2	3T3 cytotox inconclusive, HEK293 tox inconclusive, hNpr1 antagonist 8.9µM | Npr1 antag conf 8.6µM | NPR2 antag 11µM | FLuc inh counter inactive | GloSensor ctrl 7.7µM
CCn1c2c(c(=O)n1Cc1ccccc1)CCN(C(=O)c1ccc(Oc3ccccc3)cc1)C2	3T3 cytotox inconclusive, HEK293 tox inconclusive, hNpr1 antagonist 11µM | Npr1 antag conf 24µM | NPR2 antag 22µM | FLuc inh counter inactive | GloSensor ctrl 19µM
O=C(NCc1ccccn1)c1nc2sccn2c1-c1ccc(F)cc1	3T3 cytotox inconclusive (no result: Luciferase inh, hNpr1 antagonist)
CC(C)C[C@@H]1N[C@H](C(=O)N2CCCC2)Cc2cn(Cc3nccn3C)c3cccc1c23	HEK293 tox inconclusive
COc1ccc(C(=O)N2CCC(Cc3nc(C(C)C)no3)CC2)cc1OC	HEK293 tox inconclusive, hNpr1 antagonist inconclusive
O=C(c1ccc(F)cc1Cl)N1CCN(c2cc(-c3ccc(F)cc3)[nH]n2)CC1	3T3 cytotox inconclusive, HEK293 tox inconclusive, hNpr1 antagonist 11.2µM | Npr1 antag conf 17.2µM | NPR2 antag 19.3µM | FLuc inh counter inactive | GloSensor ctrl 15.3µM
O=C(Cc1c[nH]c2ncc(-c3ccccc3C(F)(F)F)cc12)NCc1cccnc1	3T3 cytotox inconclusive, HEK293 tox inconclusive, hNpr1 antagonist 7.9µM | Npr1 antag conf 16µM | NPR2 antag 20µM | FLuc inh counter inactive | GloSensor ctrl 16µM
CC1=NS(=O)(=O)N(C)C=C1C(=O)OCc1nc(-c2cccc(C)c2)no1	3T3 cytotox inconclusive, HEK293 tox inconclusive, hNpr1 antagonist 11µM | Npr1 antag conf 15µM | NPR2 antag 14µM | FLuc inh counter inactive | GloSensor ctrl 14µM
O=C(C[C@H]1NC(=O)c2ccccc2NC1=O)NCCc1nc2ccccc2[nH]1	none
O=C(c1ccc2c(c1)OCO2)N1CCC(Cc2nc(-c3ccc(F)cc3)no2)CC1	3T3 cytotox inconclusive, HEK293 tox inconclusive, hNpr1 antagonist 2.5µM | Npr1 antag conf 2.4µM | NPR2 antag 2.2µM | FLuc inh counter inactive | GloSensor ctrl 1.7µM
OC(c1cccc(C(F)(F)F)c1)c1nc(Nc2ccncc2)n[nH]1 (centres undefined)	HEK293 tox inconclusive
CCc1ccc(C(=O)N2CCC(Cc3nc(C(C)C)no3)CC2)cc1	3T3 cytotox inconclusive, HEK293 tox inconclusive, hNpr1 antagonist 16µM | Npr1 antag conf 27µM | NPR2 antag inconclusive | FLuc inh counter inactive | GloSensor ctrl 24µM
COc1ccc(NC(=O)[C@@H]2C[C@@H](c3cccc(C(F)(F)F)c3)N(C)C2)cc1	3T3 cytotox inconclusive, HEK293 tox inconclusive
O=C(NCCOc1ccccc1)c1cnc2n1CCN(Cc1c[nH]c3ccccc13)CC2	3T3 cytotox inconclusive, HEK293 tox 100µM, hNpr1 antagonist inconclusive | Npr1 antag conf 31µM | NPR2 antag inconclusive | FLuc inh counter inactive | GloSensor ctrl 35µM
COc1ccc(S(=O)(=O)NC[C@H]2Cn3c(-c4ccc(Cl)cc4)cnc3CO2)cc1	3T3 cytotox 79µM, HEK293 tox 89µM, hNpr1 antagonist inconclusive | Npr1 antag conf inconclusive | NPR2 antag inconclusive | FLuc inh counter inactive | GloSensor ctrl inactive
